According to PubChem BioAssay:
The source made the active and inactive calls. Unless noted, no rule for the calls is given here.

What was measured:
[1] = tested on: Wnt5a (protein binding on small-molecule microarray); test: Wnt5a binders on small-molecule microarray, primary screen, biophysical, 635/667 nm fluorescence (AID 1142); settings: 635 nm fluorescence, higher = more signal;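 also: fluorescence read at 667 nm with signal to noise per printed feature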
[2] = cell viability in Huh7 cells, primary screen, cytotoxicity control for HCV replication inhibitor project, CellTiter-Glo luminescence, basal, 48 h (AID 1143); settings: Huh7 HCV replicon, higher = more signal, called active from +8 up or from −8 down;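 also: Huh7 hepatoma cells carrying a hepatitis C replication reporter with no stimulus; test concentration not given here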
[3] = P. aeruginosa biofilm formation inhibitors, primary screen, PAO1 strain, BacTiter-Glo luminescence, LB-PBS (AID 1144); settings: 12 h, higher = more signal
[4] = CREB reporter modulators without forskolin, primary screen, cell-based, PC12, CRE-LacZ reporter, unstimulated (AID 1145); settings: no forskolin, luminescence, 4.5 h, higher = more signal, called active from +8 up or from −8 down
[5] = CREB reporter modulators under forskolin, primary screen, cell-based, PC12, CRE-LacZ reporter, forskolin-stimulated (AID 1146); settings: luminescence, 4.5 h, higher = more signal, called active from +8 up or from −8 down;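 also: PC12 cells with 6xCRE LacZ reporter stimulated by forskolin 10 µM; beta-galactosidase reporter signal reflecting CREB driven transcription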
[6] = molecular target: Streptavidin (Streptomyces avidinii) (UniProt P22629); test: streptavidin binders on small-molecule microarray, primary screen, artefact control for SMM compound annotation, biophysical, 635/667 nm fluorescence (AID 1147); settings: streptavidin binding, higher = more signal;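 also: signal reflects streptavidin binding to arrayed compounds as a control protein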
Chain of Streptavidin (Streptomyces avidinii) (P22629 whole entry, looked up): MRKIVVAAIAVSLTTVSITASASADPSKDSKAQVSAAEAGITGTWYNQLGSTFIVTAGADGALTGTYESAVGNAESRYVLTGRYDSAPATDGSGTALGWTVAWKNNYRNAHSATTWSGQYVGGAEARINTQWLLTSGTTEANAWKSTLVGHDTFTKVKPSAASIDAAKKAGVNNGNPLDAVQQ

[7] = small-molecule binders of probe aInhba, primary screen, biochemical, small-molecule microarray, 635/667 nm fluorescence (AID 1148); settings: higher = more signal;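 also: score merges 667nm spot fluorescence with signal-to-noise for antibody binding to printed compounds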
Torsin-1A (Homo sapiens) [8] = molecular target: Torsin-1A (Homo sapiens) (UniProt O14656); test: torsin A binders from cell lysate, primary screen, small-molecule microarray, wild-type, 635/667 nm (AID 1149); settings: COS7 hTOR1A-WT lysate, 635 nm fluorescence, higher = more signal
Chain of Torsin-1A (Homo sapiens) (O14656 whole entry, looked up): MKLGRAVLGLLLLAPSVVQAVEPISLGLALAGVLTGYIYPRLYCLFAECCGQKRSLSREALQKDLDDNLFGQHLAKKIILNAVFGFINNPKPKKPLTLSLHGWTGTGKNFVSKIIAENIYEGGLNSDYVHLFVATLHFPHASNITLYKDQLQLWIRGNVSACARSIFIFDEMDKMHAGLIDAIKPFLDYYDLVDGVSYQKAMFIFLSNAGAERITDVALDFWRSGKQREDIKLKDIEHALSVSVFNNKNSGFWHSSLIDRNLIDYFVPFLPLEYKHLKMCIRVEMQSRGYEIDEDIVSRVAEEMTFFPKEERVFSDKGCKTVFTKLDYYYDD

Torsin-1A (Homo sapiens) [9] = molecular target: Torsin-1A (Homo sapiens) (UniProt O14656); test: small-molecule binders of mutant TOR1A in lysate, primary screen, cell lysate, small-molecule microarray, COS7 lysate, 635/667 nm fluorescence (AID 1150); settings: COS7 hTOR1A mutant lysate, 635 nm fluorescence, higher = more signal;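 also: score pools 667 nm emission and signal to noise measuring lysate protein binding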
[10] = tested on: Sonic hedgehog protein (Shh); test: small-molecule binders of Shh protein, primary screen, biochemical, small-molecule microarray, 635/667 nm fluorescence (AID 1151); settings: small-molecule microarray binding, 635 nm fluorescence; higher = more signal;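 also: Shh protein binding to compounds spotted on small-molecule microarray slides; score combines spot fluorescence intensity with signal-to-noise across triplicate slides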
[11] = E. coli DRC41 culture turbidity changes, primary screen, E. coli filamentation inducer project, strain DRC41, OD650, 48 h (AID 1152);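 also: E. coli MC1000 strain DRC41 lacking acrAB efflux pump and sulA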; settings: E. coli DRC41 (acrAB sulA), higher = more signal, called active from +8 up or from −8 down
[12] = small-molecule binders of probe aLefty1, primary screen, biochemical, small-molecule microarray, 635/667 nm fluorescence (AID 1153); settings: higher = more signal;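 also: score merges spot fluorescence with signal-to-noise ratio from the scanned slide images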
[13] = PSAC antagonists in infected red cells, primary screen, cell-based, P. falciparum Indochina, OD700, 1 h (AID 1154); settings: P. falciparum Indochina infected RBC osmotic lysis, higher = more signal, called active from +8 up or from −8 down
[14] = PSAC antagonists in infected red cells, primary screen, cell-based, P. falciparum Indochina, OD700, 2 h (AID 1155);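 also: lysis reports solute entry through the parasite surface anion channel PSAC; channel blockers reduce lysis of infected cells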; settings: P. falciparum Indochina infected erythrocytes, osmotic lysis OD700; higher = more signal, called active from +8 up or from −8 down
[15] = osmotic lysis modulators in infected erythrocytes, primary screen, PSAC antagonist project, cell-based, P. falciparum Indochina, OD700, 3 h (AID 1156); settings: higher = more signal, called active from +8 up or from −8 down
[16] = PSAC antagonists in infected red cells, primary screen, cell-based, P. falciparum Indochina, OD700, 18 h (AID 1157); settings: P. falciparum Indochina infected erythrocytes, osmotic lysis OD700, 18 h; higher = more signal, called active from +8 up or from −8 down
[17] = modulators of S6 phosphorylation in cells, primary screen, cell-based, A549, cytoblot, luminescence, serum-stimulated (AID 1158); settings: A549 phospho-S6 cytoblot, 5 h, higher = more signal;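 also: serum-stimulated A549 lung adenocarcinoma cells; signal is phosphorylated S6 detected by cytoblot immunostaining with HRP secondary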
[18] = molecular target: NADPH oxidase 2 (Homo sapiens) (UniProt P04839); test: NOX2-dependent H2O2 signal modulators, primary screen, NOX inhibitor project, cell-based, HEK293-NOX2, PMA-stimulated, Amplex Red fluorescence (AID 1159); settings: 45 min, higher = more signal, called active from +8 up or from −8 down; also: test concentration not given here
Chain of NADPH oxidase 2 (Homo sapiens) (P04839 whole entry, looked up): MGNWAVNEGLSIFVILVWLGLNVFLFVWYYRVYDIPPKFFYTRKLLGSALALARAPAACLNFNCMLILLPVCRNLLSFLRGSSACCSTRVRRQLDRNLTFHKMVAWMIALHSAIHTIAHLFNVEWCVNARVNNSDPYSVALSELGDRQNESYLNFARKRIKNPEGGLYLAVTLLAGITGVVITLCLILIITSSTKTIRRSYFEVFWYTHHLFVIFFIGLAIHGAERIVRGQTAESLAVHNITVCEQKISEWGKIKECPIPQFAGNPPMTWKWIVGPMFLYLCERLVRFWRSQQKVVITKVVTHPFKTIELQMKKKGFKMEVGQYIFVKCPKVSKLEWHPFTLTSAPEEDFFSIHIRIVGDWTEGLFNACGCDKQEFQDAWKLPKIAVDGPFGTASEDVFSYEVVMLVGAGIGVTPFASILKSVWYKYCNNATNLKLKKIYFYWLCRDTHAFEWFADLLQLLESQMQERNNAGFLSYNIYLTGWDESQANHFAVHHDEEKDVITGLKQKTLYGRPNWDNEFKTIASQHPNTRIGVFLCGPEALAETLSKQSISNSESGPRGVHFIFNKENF

[19] = molecular target: NADPH oxidase 4 (Homo sapiens) (UniProt Q9NPH5); test: NOX4-dependent H2O2 signal modulators, primary screen, NOX inhibitor project, cell-based, HEK293-NOX4, tetracycline-induced, Amplex Red fluorescence (AID 1160); settings: 45 min, higher = more signal, called active from +8 up or from −8 down
Chain of NADPH oxidase 4 (Homo sapiens) (Q9NPH5 whole entry, looked up): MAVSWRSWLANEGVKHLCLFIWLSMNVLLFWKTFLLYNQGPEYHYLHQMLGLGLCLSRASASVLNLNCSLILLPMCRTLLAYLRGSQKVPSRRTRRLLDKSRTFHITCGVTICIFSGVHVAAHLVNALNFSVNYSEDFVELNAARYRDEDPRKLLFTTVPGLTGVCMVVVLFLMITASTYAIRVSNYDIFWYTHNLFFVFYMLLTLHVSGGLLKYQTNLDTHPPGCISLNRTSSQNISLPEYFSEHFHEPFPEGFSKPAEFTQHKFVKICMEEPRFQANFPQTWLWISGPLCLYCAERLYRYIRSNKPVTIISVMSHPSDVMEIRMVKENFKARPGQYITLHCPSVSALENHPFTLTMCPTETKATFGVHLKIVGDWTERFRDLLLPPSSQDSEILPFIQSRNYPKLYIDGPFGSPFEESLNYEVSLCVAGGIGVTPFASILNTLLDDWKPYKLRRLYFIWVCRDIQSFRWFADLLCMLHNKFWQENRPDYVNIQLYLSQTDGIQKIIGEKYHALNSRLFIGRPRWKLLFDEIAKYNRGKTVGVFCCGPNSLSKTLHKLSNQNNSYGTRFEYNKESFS

[20] = molecular target: NADPH oxidase 5 (Homo sapiens) (UniProt Q96PH1); test: NOX5-dependent H2O2 signal modulators, primary screen, NOX inhibitor project, cell-based, HEK293-NOX5, Amplex Red fluorescence (AID 1161); settings: HEK293-NOX5, ionomycin, 45 min, higher = more signal
Chain of NADPH oxidase 5 (Homo sapiens) (Q96PH1 whole entry, looked up): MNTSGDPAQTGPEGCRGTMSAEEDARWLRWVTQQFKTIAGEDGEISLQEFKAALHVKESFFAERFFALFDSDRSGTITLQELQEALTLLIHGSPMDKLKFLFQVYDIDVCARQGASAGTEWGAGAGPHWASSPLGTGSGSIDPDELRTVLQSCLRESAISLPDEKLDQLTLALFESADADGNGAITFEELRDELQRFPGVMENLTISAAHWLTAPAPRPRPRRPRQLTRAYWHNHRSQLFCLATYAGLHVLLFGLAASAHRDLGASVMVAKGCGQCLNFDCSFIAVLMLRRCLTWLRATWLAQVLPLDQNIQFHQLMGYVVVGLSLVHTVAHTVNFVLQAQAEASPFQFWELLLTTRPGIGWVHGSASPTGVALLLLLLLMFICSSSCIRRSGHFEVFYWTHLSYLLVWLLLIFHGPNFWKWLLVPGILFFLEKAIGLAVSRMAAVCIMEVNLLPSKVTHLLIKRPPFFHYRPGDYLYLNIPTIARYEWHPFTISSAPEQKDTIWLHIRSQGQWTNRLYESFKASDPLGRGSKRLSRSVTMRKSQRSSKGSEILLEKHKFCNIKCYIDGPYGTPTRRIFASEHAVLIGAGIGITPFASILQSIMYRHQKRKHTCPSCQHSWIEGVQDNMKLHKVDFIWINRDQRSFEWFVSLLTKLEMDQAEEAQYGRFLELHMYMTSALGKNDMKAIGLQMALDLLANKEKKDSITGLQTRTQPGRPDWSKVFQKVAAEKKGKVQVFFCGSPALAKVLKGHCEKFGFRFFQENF

Row | SMILES | composite z-score [1] | z-score [2] | z-score [3] | z-score [4] | z-score [5] | composite z-score [6] | composite z-score [7] | composite z-score (Torsin-1A (Homo sapiens) [8]) | composite z-score (Torsin-1A (Homo sapiens) [9]) | composite z-score [10] | z-score [11] | composite z-score [12] | z-score [13] | z-score [14] | z-score [15] | z-score [16] | z-score [17] | z-score [18] | z-score [19] | z-score [20]
1 | COCCOC(=O)N1C(=O)[C@@]2(c3ccccc31)[C@H](c1ccc(OCCO)cc1)N1[C@H](c3ccccc3)[C@H](c3ccccc3)OC(=O)[C@H]1[C@@H]2C(=O)NC[C@H](O)c1ccccc1 | 0.385 | -1.49 (inactive) | 0.109 (inactive) | 0.891 (inactive) | 10.1 (active) | 0.258 | 0.268 | 1.19 | 0.662 | 2.04 | -0.769 (inactive) | 0.643 | 7.9 (inactive) | 1.94 (inactive) | 0.0925 (inactive) | 0.728 (inactive) | -0.575 | 1.28 (inactive) | 0.989 (inactive) | 0.894
2 | CC(C)C[C@@H]1NC(=O)[C@@H]2C[C@H](C(=O)NCCCC[N+](C)(C)C)[C@H](c3cccc(OCCO)c3)N2C1=O | 0.379 | 0.347 (inactive) | -0.595 (inactive) | -0.943 (inactive) | -0.231 (inactive) | 0.154 | -0.025 | 1.3 | 0.66 | 2.11 | -0.44 (inactive) | 0.115 | 3.73 (inactive) | 1.16 (inactive) | -0.369 (inactive) | 0.645 (inactive) | -0.102 | -1.2 (inactive) | -0.152 (inactive) | -0.372
3 | COC(=O)[C@@]1(Cc2ccc(OC)cc2)[C@H]2c3cc(C(=O)N(C)C)n(CCF)c3C[C@H]2CN1C(=O)c1ccccc1 | 0.17 | -2.15 (inactive) | 0.475 (inactive) | 1.35 (inactive) | -0.715 (inactive) | 2.2 | 0.515 | 0.3 | 0.541 | -0.379 | -0.55 (inactive) | 0.624 | 1.81 (inactive) | 0.847 (inactive) | 0.865 (inactive) | 1.06 (inactive) | -0.132 | 0.605 (inactive) | 2.58 (inactive) | 0.602
4 | CN1C(=O)C2C=CC(C(O)c3ccc(F)cc3)N(N3CCCCC3)C2C1=O (stereo not given) | 0.442 | 1 (inactive) | -0.273 (inactive) | 1.01 (inactive) | -0.523 (inactive) | 0.428 | 0.838 | 0.759 | 0.531 | -0.846 | -1.37 (inactive) | 0.604 | 1.02 (inactive) | 1.14 (inactive) | 0.772 (inactive) | 1.2 (inactive) | -1.08 | 0.0457 (inactive) | -0.751 (inactive) | -1.35
5 | CN(C)C(=O)[C@@]1(Cc2ccccc2N=[N+]=[N-])N=C(c2ccc(OCCCO)cc2)O[C@H]1c1ccccc1N=[N+]=[N-] | 0.451 | -3.76 (inactive) | 1.19 (inactive) | 1.19 (inactive) | -1.97 (inactive) | 0.54 | 0.0028 | 0.761 | 0.776 | -0.536 | 0.0086 (inactive) | -0.213 | 31.3 (active) | 29.7 (active) | 2.54 (inactive) | 3.39 (inactive) | 0.246 | -1.34 (inactive) | -0.493 (inactive) | -2
6 | CCCC=C(CCC)[C@@H](NS(=O)(=O)c1cccc2cccnc12)c1ccc(C(=O)OC)cc1 | 3.01 | -0.0811 (inactive) | -0.124 (inactive) | -1.13 (inactive) | 0.0608 (inactive) | 0.358 | 2.04 | 0.361 | 0.0731 | -0.187 | -1.2 (inactive) | 0.968 | -0.643 (inactive) | -0.299 (inactive) | -0.722 (inactive) | -1.19 (inactive) | 0.393 | 0.0603 (inactive) | 0.212 (inactive) | 2
7 | CCN(CC)c1ccc(N2CC=CC34O[C@@H]5/C=C\CCCOC(=O)C5[C@H]3C(=O)N(CCCCCCO)[C@@H]4C2=O)cc1 (stereo not given in full) | -0.517 | -0.0416 (inactive) | 0.194 (inactive) | 0.475 (inactive) | 0.458 (inactive) | -0.41 | -0.0762 | -1.7 | -1.59 | 0.216 | 1.75 (inactive) | 0.135 | 1.78 (inactive) | -0.475 (inactive) | 0.625 (inactive) | -0.354 (inactive) | 1.66 | 0.274 (inactive) | 0.275 (inactive) | 1.36
8 | C=CCOc1ccc([C@@H]2CC=C(C(=O)OCC)[C@H](c3cccc(Br)c3)N2S(=O)(=O)c2ccc(C)cc2)cc1 | 0.141 | -4.43 (inactive) | 0.681 (inactive) | -0.424 (inactive) | 0.165 (inactive) | 0.414 | -0.0831 | 0.0699 | 0.307 | 0.0537 | 0.251 (inactive) | -0.012 | 0.652 (inactive) | -0.384 (inactive) | -0.864 (inactive) | -2.24 (inactive) | 1.11 | 0.629 (inactive) | 0.399 (inactive) | -0.0171
9 | COC(=O)[C@@]1(Cc2ccccc2)[C@H]2c3cc(C(=O)N4CCCC4)n(Cc4ccc(OC(F)(F)F)cc4)c3C[C@H]2CN1C(=O)c1ccccc1 | 1.01 | -2.44 (inactive) | 0.0853 (inactive) | 2.49 (inactive) | 2.25 (inactive) | 1.64 | 1.08 | -0.429 | 0.969 | -1.44 | -2.11 (inactive) | 0.592 | 3.6 (inactive) | 1.2 (inactive) | 1.01 (inactive) | 1.35 (inactive) | -0.366 | 0.828 (inactive) | 1.34 (inactive) | 0.914
